# Assay results as given in PubChem BioAssay (NCI).
# This is part of a sample that, as a whole, favours compounds with a hit. Of some 79,000 tested, about 15% had one in any assay. A number with no mark means an inactive call. The source made the active and inactive calls. Rule as the data show it: active = growth inhibition above about 70%; inactive = the rest.
# Legend:
# [1] = NCI Yeast Anticancer Drug Screen. Data for the rad52 strain (AID 147);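 also: 0% = growth of vehicle-treated control cultures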; details: S. cerevisiae rad52 mutant growth inhibition, active compounds read high
# How it was run: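 Measured: yeast growth inhibition. System: strain with a defined DNA damage repair alteration. Reference: vehicle-treated control cultures.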
# [2] = NCI Yeast Anticancer Drug Screen. Data for the rad50EPP+ strain (AID 151);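 also: 0% = growth of vehicle-treated control cultures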; details: S. cerevisiae rad50 mutant strain, active compounds read high
# How it was run: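 One strain with a rad50 alteration (rad50EPP+) was compound-treated, its growth then compared to that of vehicle controls.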
# [3] = NCI Yeast Anticancer Drug Screen. Data for the mgt1 strain (AID 153); details: S. cerevisiae mgt1 mutant growth inhibition, active compounds read high
# How it was run: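 After exposure of the mgt1 yeast mutant to compound, growth was measured and reported as inhibition compared with vehicle controls.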
# [4] = NCI Yeast Anticancer Drug Screen. Data for the rad50 strain (AID 155);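 also: 0% = growth of vehicle-only cultures of the same strain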; details: S. cerevisiae rad50 strain growth inhibition, active compounds read high
# How it was run: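 Yeast carrying a defined DNA repair defect were exposed to test compounds, and growth was compared with vehicle-treated controls to give percent inhibition.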
# [5] = NCI Yeast Anticancer Drug Screen. Data for the mec2-1 strain (AID 157); details: S. cerevisiae mec2-1 strain, active compounds read high
# How it was run: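 Test agents were screened against the mec2-1 yeast strain, with defined DNA repair or cell cycle alteration. Growth was scored as inhibition against vehicle-only controls.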
# [6] = NCI Yeast Anticancer Drug Screen. Data for the rad14 strain (AID 159);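 also: 0% = growth of vehicle-treated control cultures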; details: S. cerevisiae rad14 strain growth inhibition, active compounds read high
# How it was run: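 Yeast cells carrying a defined DNA-repair defect were exposed to compounds, and growth inhibition was calculated relative to vehicle-treated control cultures.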
# [7] = NCI Yeast Anticancer Drug Screen. Data for the sgs1 mgt1 strain (AID 161);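 also: 0% = growth of cultures given vehicle only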; details: S. cerevisiae sgs1 mgt1 strain, active compounds read high
# How it was run: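 Genetically altered yeast, compound exposure, growth inhibition relative to vehicle.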
# [8] = NCI Yeast Anticancer Drug Screen. Data for the CLN2oe strain (AID 163);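 also: 0% = growth of vehicle-only control cultures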; details: S. cerevisiae CLN2oe strain, active compounds read high
# How it was run: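 Here, growth inhibition in a cell-cycle-altered yeast strain after compound exposure was quantified against vehicle control growth.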
# [9] = NCI Yeast Anticancer Drug Screen. Data for the cln2 rad14 strain (AID 165);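 also: 0% = growth equal to vehicle treated cultures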; details: S. cerevisiae cln2 rad14 strain, active compounds read high
# How it was run: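 Growth of compound-exposed yeast (cln2 rad14 genotype) measured and expressed as inhibition relative to vehicle.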
# [10] = NCI Yeast Anticancer Drug Screen. Data for the bub3 strain (AID 167); details: S. cerevisiae bub3 mutant strain, active compounds read high
# How it was run: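 Compounds were applied to a genetically altered yeast strain carrying a cell-cycle control defect. Growth inhibition was scored against vehicle-treated controls.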
# [11] = NCI Yeast Anticancer Drug Screen. Data for the wt2 strain (AID 169);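 also: 0% = growth of vehicle-treated yeast cultures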; details: S. cerevisiae wt2 strain growth inhibition, active compounds read high
# How it was run: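 Genetically defined yeast strains from a DNA-repair/cell-cycle panel were used. Compound-exposed yeast growth was measured, and the inhibition was calculated relative to vehicle treatment.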
# [12] = NCI Yeast Anticancer Drug Screen. Data for the mlh1 strain (AID 171);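 also: 0% = growth of vehicle-treated control cultures of the same strain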; details: S. cerevisiae mlh1 strain growth inhibition, active compounds read high
# How it was run: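 Here the genetically defined yeast mutant is grown with each compound, and the extent to which its growth falls below that of vehicle-exposed cells is reported.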
# [13] = NCI Yeast Anticancer Drug Screen. Data for the sgs1 strain (AID 173);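 also: 0% = growth of vehicle-only control cultures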; details: S. cerevisiae sgs1 mutant, active compounds read high
# How it was run: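 Relative growth inhibition, referenced to vehicle, was determined in a yeast strain with a defined alteration affecting DNA damage repair or cell cycle control after compound exposure.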
# [14] = NCI Yeast Anticancer Drug Screen. Data for the mlh1 rad18 strain (AID 175); details: S. cerevisiae mlh1 rad18 strain growth inhibition, active compounds read high
# How it was run: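 In this whole-cell yeast screen, a strain with altered DNA damage repair is challenged with compound, and its growth is measured against matched vehicle-treated controls.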
# [15] = NCI Yeast Anticancer Drug Screen. Data for the rad18 strain (AID 177); details: S. cerevisiae rad18 mutant growth inhibition, active compounds read high
# How it was run: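 Screen uses a yeast strain with a defined lesion in DNA damage repair; compound effect is read as loss of growth compared to untreated vehicle cultures.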
# [16] = at 5.0 µM (retest, dose inferred, filed as 0.5)
# [17] = at 50.0 µM (retest, dose inferred, filed as 5.0)
smiles,measurement,setting,value
COc1cc([C@@H]2c3cc4c(cc3C[C@@H]3COC(=O)C32)OCO4)cc(OC)c1O (stereo not given in full),growth inhibition,[1]; at 1.2 µM,42%
same,growth inhibition,[1]; at 3.7 µM,62%
same,growth inhibition,[1]; at 11.0 µM,93% (active)
same,growth inhibition,[1]; at 33.0 µM,95% (active)
same,growth inhibition,[1]; at 100.0 µM,96% (active)
same,growth inhibition,[2]; at 1.2 µM,-5%
same,growth inhibition,[2]; at 3.7 µM,-6%
same,growth inhibition,[2]; at 11.0 µM,-4%
same,growth inhibition,[2]; at 33.0 µM,-4%
same,growth inhibition,[2]; at 100.0 µM,-6%
same,growth inhibition,[3]; at 1.2 µM,29%
same,growth inhibition,[3]; at 3.7 µM,22%
same,growth inhibition,[3]; at 11.0 µM,53%
same,growth inhibition,[3]; at 33.0 µM,59%
same,growth inhibition,[3]; at 100.0 µM,93% (active)
same,growth inhibition,[4]; at 1.2 µM,53%
same,growth inhibition,[4]; at 3.7 µM,76% (active)
same,growth inhibition,[4]; [16],64%
same,growth inhibition,[4]; at 11.0 µM,94% (active)
same,growth inhibition,[4]; at 33.0 µM,96% (active)
same,growth inhibition,[4]; [17],96% (active)
same,growth inhibition,[4]; at 50.0 µM,97.1% (active)
same,growth inhibition,[4]; at 100.0 µM,97% (active)
same,growth inhibition,[5]; at 1.2 µM,1%
same,growth inhibition,[5]; at 3.7 µM,17%
same,growth inhibition,[5]; [16],3%
same,growth inhibition,[5]; at 11.0 µM,49%
same,growth inhibition,[5]; at 33.0 µM,92% (active)
same,growth inhibition,[5]; [17],46%
same,growth inhibition,[5]; at 50.0 µM,98.8% (active)
same,growth inhibition,[5]; at 100.0 µM,96% (active)
same,growth inhibition,[6]; at 1.2 µM,9%
same,growth inhibition,[6]; at 3.7 µM,8%
same,growth inhibition,[6]; at 11.0 µM,65%
same,growth inhibition,[6]; at 33.0 µM,75% (active)
same,growth inhibition,[6]; at 100.0 µM,93% (active)
same,growth inhibition,[7]; [16],5%
same,growth inhibition,[7]; [17],45%
same,growth inhibition,[7]; at 50.0 µM,78.3% (active)
same,growth inhibition,[8]; at 1.2 µM,-3%
same,growth inhibition,[8]; at 3.7 µM,0%
same,growth inhibition,[8]; at 11.0 µM,24%
same,growth inhibition,[8]; at 33.0 µM,58%
same,growth inhibition,[8]; at 100.0 µM,51%
same,growth inhibition,[9]; [16],9%
same,growth inhibition,[9]; [17],93% (active)
same,growth inhibition,[9]; at 50.0 µM,86.2% (active)
same,growth inhibition,[10]; at 1.2 µM,3%
same,growth inhibition,[10]; at 3.7 µM,5%
same,growth inhibition,[10]; [16],-36%
same,growth inhibition,[10]; at 11.0 µM,31%
same,growth inhibition,[10]; at 33.0 µM,50%
same,growth inhibition,[10]; [17],69%
same,growth inhibition,[10]; at 50.0 µM,89.5% (active)
same,growth inhibition,[10]; at 100.0 µM,36%
same,growth inhibition,[11]; at 1.2 µM,2%
same,growth inhibition,[11]; at 3.7 µM,10%
same,growth inhibition,[11]; at 11.0 µM,33%
same,growth inhibition,[11]; at 33.0 µM,77% (active)
same,growth inhibition,[11]; at 100.0 µM,88% (active)
same,growth inhibition,[12]; at 1.2 µM,9%
same,growth inhibition,[12]; at 3.7 µM,14%
same,growth inhibition,[12]; at 11.0 µM,66%
same,growth inhibition,[12]; at 33.0 µM,86% (active)
same,growth inhibition,[12]; at 100.0 µM,93% (active)
same,growth inhibition,[13]; at 1.2 µM,20%
same,growth inhibition,[13]; at 3.7 µM,16%
same,growth inhibition,[13]; at 11.0 µM,72% (active)
same,growth inhibition,[13]; at 33.0 µM,90% (active)
same,growth inhibition,[13]; at 100.0 µM,96% (active)
same,growth inhibition,[14]; [16],2%
same,growth inhibition,[14]; [17],68%
same,growth inhibition,[14]; at 50.0 µM,96.9% (active)
same,growth inhibition,[15]; at 1.2 µM,2%
same,growth inhibition,[15]; at 3.7 µM,10%
same,growth inhibition,[15]; at 11.0 µM,65%
same,growth inhibition,[15]; at 33.0 µM,86% (active)
same,growth inhibition,[15]; at 100.0 µM,93% (active)
CSc1ccc(NC(=O)C2c3[nH]c4ccccc4c3C3CCC(C(C)(C)C)CC3C2C(=O)O)cc1 (stereo not given),growth inhibition,[4]; [16],0%
same,growth inhibition,[4]; [17],-4%
same,growth inhibition,[4]; at 50.0 µM,16.8%
same,growth inhibition,[5]; [16],-16%
same,growth inhibition,[5]; [17],10%
same,growth inhibition,[5]; at 50.0 µM,1.95%
same,growth inhibition,[7]; [16],-4%
same,growth inhibition,[7]; [17],1%
same,growth inhibition,[7]; at 50.0 µM,30.8%
same,growth inhibition,[9]; [16],-19%
same,growth inhibition,[9]; [17],8%
same,growth inhibition,[9]; at 50.0 µM,56.4%
same,growth inhibition,[10]; [16],-8%
same,growth inhibition,[10]; [17],5%
same,growth inhibition,[10]; at 50.0 µM,77.1% (active)
c1ccc2c(NCCCCCCCCNc3c4ccccc4nc4ccccc34)c3ccccc3nc2c1,growth inhibition,[4]; [16],87% (active)
same,growth inhibition,[4]; [17],97% (active)
same,growth inhibition,[4]; at 50.0 µM,85.3% (active)
same,growth inhibition,[5]; [16],89% (active)
same,growth inhibition,[5]; [17],98% (active)
same,growth inhibition,[5]; at 50.0 µM,87.5% (active)
same,growth inhibition,[7]; [16],64%
same,growth inhibition,[7]; [17],90% (active)
same,growth inhibition,[7]; at 50.0 µM,75.4% (active)
same,growth inhibition,[9]; [16],44%
same,growth inhibition,[9]; [17],83% (active)
same,growth inhibition,[9]; at 50.0 µM,46.7%
same,growth inhibition,[10]; [16],68%
same,growth inhibition,[10]; [17],49%
same,growth inhibition,[10]; at 50.0 µM,80.2% (active)
same,growth inhibition,[14]; [16],91% (active)
same,growth inhibition,[14]; [17],97% (active)
